Most compounds without a hit are left out; they make up all but 5.5% or so of the library.
MBNL1-CUG inh = blocks human MBNL1 binding to CUG repeat RNA. AID 2675. TR-FRET MBNL1-His/biotin-(CUG)12 binding, 665/545 ratio. Potency, µM (doses to about 57.5 µM), without a hit: at the top dose activity change, negative = inhibition, actives largely listed as inhibitors. actives 0.036% (n = 280,000); active means well fitted inhibition curve with a large enough effect in the signal ratio, with a control signal flat, not every such curve was filed as active; inconclusive means small, poorly fitted or top-dose-only effect, or effect the other way, or a change in a side signal; inactive means no such curve, though single readings can be large or run the other way; the % refers to the signal ratio; further: potency means the concentration at half of the fitted maximal effect; on the % scale 0 is the no-effect control and ±100 the full control effect
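MBNL1-His + Biotin-(CUG)12, cpd titration 92 nM–58 uM; Tb anti-His Ab 0.055 ng/ul, SA-XL665 5 nM (final); 60 min RT; ratiometric 665/545 nm, Ex 340 nm; normalized to buffer and full-complex controls.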
CBFb RUNX1 block = blocks binding between human CBF-beta and RUNX1. AID 1477. Potency, µM (doses to about 59.8 µM), for the others: top-dose activity, negative = inhibition, usual class: inhibitors. Q01196+Q13951. 230,000 tested, under 10 active. AlphaScreen CBFb-His/RUNX1-biotin binding, biochemical; further: % of control where 0% means no effect
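Room-temperature protein-protein interaction test with 30 nM each of His-tagged CBF-beta and biotinylated RUNX1, 15 min with compound, then 90 min with nickel plus streptavidin beads. Signal read in AlphaScreen mode.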
RORg inh = inhibitors of mouse ROR gamma transcriptional activity; AID 2551; Potency, µM (top dose mostly 53.6 µM), for the others: at the top dose activity change, negative = inhibition, most hits filed as inhibitors; Drosophila S2 Gal4-RORgamma UAS-luciferase reporter, 20 h; actives 5.4% (n = 310,000); P51450; further: potency means the concentration at half of the fitted maximal effect; on the % scale 0 is the no-effect control and ±100 the full control effect; nearly all actives have a fitted effect of over 60% in size
Target sequence (P51450 whole entry, looked up, the tested form may be a part): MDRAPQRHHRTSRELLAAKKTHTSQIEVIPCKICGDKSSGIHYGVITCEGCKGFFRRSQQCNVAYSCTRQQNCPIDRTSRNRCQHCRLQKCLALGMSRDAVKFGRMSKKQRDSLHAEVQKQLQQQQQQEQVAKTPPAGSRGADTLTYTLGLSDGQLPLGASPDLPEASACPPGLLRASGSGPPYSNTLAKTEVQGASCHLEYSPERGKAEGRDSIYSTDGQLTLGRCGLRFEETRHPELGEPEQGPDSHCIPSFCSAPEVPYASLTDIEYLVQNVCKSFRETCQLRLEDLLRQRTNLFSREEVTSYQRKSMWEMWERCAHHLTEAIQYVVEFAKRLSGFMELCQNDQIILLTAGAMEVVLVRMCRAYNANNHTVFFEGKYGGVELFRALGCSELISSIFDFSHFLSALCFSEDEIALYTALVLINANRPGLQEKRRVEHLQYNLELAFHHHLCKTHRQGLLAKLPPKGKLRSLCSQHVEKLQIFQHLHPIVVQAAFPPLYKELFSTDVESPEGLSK
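ROR gamma transcriptional activity was tracked as Gal4-UAS luciferase output in stably transfected Drosophila Schneider cells, with compound added 1 hr before 700 uM copper sulfate induction and a 20 hr ambient-temperature incubation.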
CtBP-E1A inh = inhibitors of CtBP/E1A interaction; AlphaScreen GST-E1A/His-CtBP binding, 1536-well; active compounds read low; activity change, % (no concentration beside the values); actives 0.49% (n = 340,000); in the data active means activity change below about -65%; inconclusive means mostly about -30% to -63%; further: on the % scale 0 is the no-effect control and ±100 the full control effect
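In 5 uL wells, 23 nL compound meets equimolar GST-E1A and His-CtBP (5X stock 125 nM each) for 2 h, 37 °C. Beads (5X, 50 ug/mL) then 1 h, 37 °C, dark.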
VP16 counter = inhibits Gal4-VP16 luciferase reporter, ROR gamma counter-screen. Drosophila S2 Gal4-VP16 UAS-luciferase, luminescence, 20 h. Potency, µM (series often up to 53.6 µM), inactives show top-dose activity, negative = inhibition, most hits filed as inhibitors. actives 3.5% (n = 310,000). AID 2546;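 further: Gal4-VP16 expression switched on by copper sulfate through the metallothionein promoter; potency means the concentration at half of the fitted maximal effect; on the % scale 0 is the no-effect control and ±100 the full control effect; nearly all actives have a fitted effect of over 50% in size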
Six1-Eya2 blk = Six1/Eya2 interaction inhibition; Q15475+O00167; AlphaScreen GST-Six1/His-Eya2 binding, biochemical; active compounds read low; activity change, % (concentration not given with the values); AID 651725; actives 0.56% (n = 360,000); in the data active means activity change below about -65%; inconclusive means mostly about -30% to -63%; further: on the % scale 0 is the no-effect control and ±100 the full control effect
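Homogeneous AlphaScreen proximity assay pairing GST-Six1 with His-tagged Eya2 (added as 5X mix: 250 nM and 500 nM) in 50 mM Tris pH 8.0, 300 mM NaCl, 1 mM TCEP. Glutathione donor and nickel acceptor beads; 1 h, 37 °C, dark.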
* hit, by the source's call; ? = inconclusive; · = not tested or not shown; [ ] = another dose, or the depositor's remark. Unless noted, the call rests on the fitted dose curve; in most records, active means well fitted curve in the direction sought with a large enough effect; inconclusive means small, poorly fitted or top-dose-only effect, or another doubt; inactive means no such curve, though single readings can be large; an effect the other way counts as inactive or inconclusive.

SMILES | MBNL1-CUG inh | CBFb RUNX1 block | RORg inh | CtBP-E1A inh | VP16 counter | Six1-Eya2 blk
CC(c1n[nH]c(=S)n1-c1ccc(Cl)cc1)N(C)C (centres undefined) | -6% | 0% | 13µM* | 11 | -10% | -6
O=C1CSC(=S)N1N=Cc1c(O)ccc2ccccc12 | · | · | · | -89* | · | -88*
COc1ccc(C/C(C)=N/NC(=S)Nc2ccc(Cl)cc2)cc1 | 2% | 4% | 11µM* | -5 | ? | -11
Cc1ccc(S(=O)(=O)ON2C(=O)c3ccccc3C2=O)c(C)c1 | ? | -1% | 20µM* | 1 | ? | -2
O=C(/C=C/c1ccco1)NC(=S)Nc1ccccc1O | 12% | -16% | 11µM* | · | ? | -8
CCCCCCN1C[C@@H](O)[C@H](n2cc(COC(=O)c3ccccc3)nn2)C[C@@H]1c1ccc(OC)cc1 | · | · | · | -8 | · | -2
C/C(Cn1cnc([N+](=O)[O-])n1)=N\NC(=O)c1ccccc1O | ? | 1% | 13µM* | 12 | ? | -1
CC1CCN(CCn2c(=S)[nH]c3ccccc3c2=O)CC1 | 16% | · | ? | 0 | -15% | 0
CN1C(=O)N(CC(=O)c2ccc3c(c2)OCO3)C(=O)C12CCCCC2 | · | · | · | 4 | · | 8
CCCCC1Cc2[nH]c(=S)[nH]c(=O)c2C(c2cccc3ccccc23)O1 (centres undefined) | · | · | · | 3 | · | -4
C=C(C)C(O)/C=C/c1ccccc1OC (centres undefined) | · | 4%[13.1 µM] | 8%[10 µM] | · | 0%[10 µM] | ·
Cc1cccc(NC(=O)c2nc[nH]c2C(=O)NCc2ccccc2)c1 | · | · | · | -6 | · | 0
CN(C)S(=O)(=O)c1cc(C(=O)Nc2ccccc2C(=O)NC2CC2)ccc1Cl | · | · | · | 1 | · | -1
CC(=O)N1c2ccc(S(=O)(=O)NCCC(=O)Nc3ncccc3C)cc2CC1C (centres undefined) | -4% | · | -3% | 0 | -10% | 2
O=C(Nc1nncs1)c1ccc2c(c1)OCO2 | -1% | · | -13% | 0 | 9% | -2
CCCN(Cc1ccccc1)C(=S)Nc1ccc(SC(F)F)cc1 | -3% | 7% | 8.9µM* | 5 | ? | 7
CCOC(=O)c1ccc(NC(=S)N2CCSC2c2c(F)cc(F)cc2F)cc1 (centres undefined) | -11% | 22% | 13µM* | -1 | ? | 1
NC(=S)NN=Cc1cc(-c2cccc(N)c2)ccn1 | · | · | · | -81* | · | -88*
Cc1ccc(/C=N/n2cc(-c3ccccc3)[nH]c2=S)s1 | 16% | -9% | 0.45µM* | -1 | 5µM* | -4
Cc1ccc(C(=O)Nc2cccc(C(=O)N/N=C/c3ccc(O)cc3)c2)cc1 | 4% | · | -17% | ? | ? | ?
Cc1cc(Cl)ccc1NC(=S)NCc1ccccc1 | 0% | 7% | 4µM* | -6 | 4%[0.365 µM] | -3
N#CCCn1c(=O)c(-c2cc(F)cc(F)c2)nc2cnc(Nc3ccccc3)nc21 | · | · | 11% | · | -2% | ·
O=C(Oc1c(Cl)cc(Cl)c2cccnc12)N1CCCCC1 | 3% | 15% | 21% | -1 | -1% | 1
CCc1ccc(N(CC(=O)N2CCN(Cc3ccccc3)CC2)S(C)(=O)=O)cc1 | -1% | · | ? | 2 | -5% | -2
FC(F)Oc1ccc(NC(=S)NC2CCCCCCC2)cc1 | 2% | · | 3.5µM* | 4 | 10µM* | -9
SMILES | MBNL1-CUG inh | CBFb RUNX1 block | RORg inh | CtBP-E1A inh | VP16 counter | Six1-Eya2 blk
Cc1cccc(C)c1N=C1C(=O)Nc2ccccc21 | ? | · | ? | 8 | 18µM* | 6
COC(=O)C/C=C1\c2ccc3c(c2[C@@H](OC)[C@@H]1C)OCO3 | · | 4% | -8% | · | 0% | ·
COc1cccc2c1C(=O)c1c(O)c3c(c(O)c1C2=O)C[C@@](O)(C(=O)CO)C[C@@H]3OC1CC(N)C(O)C(C)O1 (some centres undefined) | · | · | -40%[10 µM] | ? | 10µM* | -26
O=C(N/N=C/c1cc(Br)cc([N+](=O)[O-])c1O)c1ccc(NC(=O)c2ccc(F)cc2)cc1 | 3% | · | 8.9µM* | -26 | 11µM* | -11
O=C(C=Cc1ccccc1)c1cccs1 | · | · | · | 0 | · | 0
COCCN1CN(S(=O)(=O)c2ccc(Cl)cc2)c2nc3ccccc3nc21 | 5% | -2% | 37% | -1 | -13% | -8
C[C@@H]1COC(=O)CCC/C=C\C[C@@H](CC(=O)N(CCO)Cc2ccccc2)C(=O)N1 | · | · | · | 4 | · | -4
CC1CCN(CCCn2c(=S)[nH]c3c(sc4ccc([N+](=O)[O-])cc43)c2=O)CC1 | ? | -1% | -31% | -1 | 5% | 7
CC1(C)Cc2ccccc2-c2n[nH]c(=S)n21 | 32% | 0% | 2.8µM* | 4 | 0.89µM* | -3
O=C(N/N=C/c1ccc(-c2ccc([N+](=O)[O-])cc2)o1)[C@H]1C[C@@H]1c1ccccc1 | 20% | 4% | 17% | 6 | -4% | -2
COC(=O)c1sc(=S)sc1C(=O)OC | 11% | 4% | 14µM* | 13 | ? | -89*
COC(=O)c1sc2cc(C(F)(F)F)cnc2c1-c1ccccn1 | 17% | 10% | 19% | 6 | -12% | 7
CCOC(=O)C1(Cc2cccc(OC)c2)CCCN(C(=O)CCN2CCCO2)C1 (centres undefined) | -9% | · | -13% | 0 | ? | -2
N#C/C(=C\c1cccc([N+](=O)[O-])c1)C(=O)NCc1cccnc1 | 12% | -4% | ? | 14 | ? | -12
O=Cc1ccc2cccnc2n1 | 6% | -2% | -9% | -16 | -21% | 10
Cc1cc(C)c(-c2csc(NC(=O)C3=COCCO3)n2)c(C)c1 | · | · | · | -2 | · | -7
CC(=O)NC(NC(=S)Nc1ccc(N=Nc2ccccc2)cc1)C(Cl)(Cl)Cl (centres undefined) | 1% | -2% | 7.1µM* | ? | 5µM* | -19
COc1cc(/C=N/O)ccc1OCc1ccc(Cl)cc1 | 1% | 1% | 1.1µM* | · | ? | ·
O=C(N/N=C1/C[C@@H](O)[C@@H](O)[C@@H]2[C@@H]3C(=O)N(C[C@@H]4CCCO4)C(=O)[C@H]3CC[C@@H]12)OCc1ccccc1 | · | 8%[13.1 µM] | 6%[10 µM] | · | 6%[10 µM] | ·
O=C1CC(c2ccccc2)CC(O)=C1C=Nc1ccccc1O (centres undefined) | 2% | -3% | 11µM* | · | -23% | 1
CC(=O)Nc1ccc(NC(=O)C(C)OC(=O)CCCN2C(=O)c3cccc4cccc(c34)C2=O)cc1 (centres undefined) | · | · | · | -14 | · | -2
COc1cc2ccccc2cc1C(=O)NC(=S)Nc1nnn(C)n1 | · | -9% | 1µM* | 6 | 1.1µM* | -4
